Experimental findings from PubChem BioAssay AID602163 (The Scripps Research Institute Molecular Screening Center, 2012) are described below.

Out of some 360,000 compounds screened, about 1,100 (0.31%) were called active. This is one part of a sample in which actives are shown more often than they occur. Values without a mark were called inactive. Rule as the data show it: active = activation above about 7.5%; inactive = the rest.

The test deals with Methionine sulfoxide reductase A (Bos taurus). Put plainly: bovine MsrA enzyme activators, primary screen, biochemical, absorbance, HTS (AID 602163).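 Also: 0% = vehicle and 100% = reference activator.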 To be noted: purified bovine MsrA, absorbance read-out; at 10.6 µM; active compounds read high.
As to `CCCc1c(C)nc2c(Br)cccc2c1Cl`, the activation is -2.47%.
With `FC(F)(F)c1ccc(-n2cn[nH]c2=S)cc1` the figure was 4.3%; with `COC(=O)CN1C(=O)C(O)=C(C(C)=O)C1c1ccc([N+](=O)[O-])cc1` (centres undefined), 8.27% (active).
On to `Cn1c(=O)c2[nH]c(NCC3CCCO3)nc2n(-c2ccccc2)c1=O` (centres undefined), for which the activation is -0.78%.
With `Cn1nnnc1SCC(=O)Nc1cccc(S(=O)(=O)N2CCCCC2)c1` the figure was -4.48%; with `FC(F)(F)C1CCCN(c2nsc3ccccc23)C1` (centres undefined), 13% (active); with `c1ccc(CNCc2ccc(CNCc3ccccc3)cc2)cc1`, -4.45%.
On to `CSc1ccc(CN(C)CC(=O)NCc2ccc(F)cc2)cc1`, for which the activation is -2.54%.
Take `COc1cc(C(=O)OCCCN2CCOCC2)cc(OC)c1OC`: the activation was -0.8%.
Regarding `COc1ccc(NC(=O)CSc2nnnn2-c2cccc(OC)c2)cc1`, the activation was -2.59%.
Take `CCOC(=O)C1CCN(C(=O)c2cccc(S(=O)(=O)N(CC)c3ccccc3)c2)CC1`: the activation was -8.63%.
With `Cc1ccc(SCC(=O)c2cc(C)c(OC(=S)N(C)C)c(C)c2)cc1` the figure was 1.83%; with `O=C(COC(=O)CSc1nnc(-c2ccc(Cl)cc2)o1)Nc1cc(Cl)cc(Cl)c1`, -3.64%; with `CCOCCCNCc1ccc(OCc2ccc(F)cc2)c(OC)c1`, -0.52%.
With `CN1CCN(c2ccc(CNS(=O)(=O)c3cccc(F)c3)cc2)CC1` the figure was -2.8%.
In the case of `S=c1nccc(-c2cc(Cl)sc2Cl)[nH]1`, the activation is -10.9%.
With `Nc1cc(OC(=O)c2ccccc2Br)nn1S(=O)(=O)c1ccccc1` the figure was -3.8%; with `COc1ccc(C2=NN(C(=O)CSc3nc(=O)n4ccc(C)cc4n3)C(c3ccc(C)cc3)C2)cc1` (centres undefined), -4.23%.
With `Cc1nc(NNC(=O)c2ccccc2)cc(-c2ccccc2)n1` the figure was 1.76%; with `CCCN(CC(=O)Nc1ccccc1C)C(=O)c1ccc2[nH]c3c(c2c1)CC(C)CC3` (centres undefined), 17.2% (active); with `CN1CCN(c2ccc3c(c2)OC[C@H](Cc2ccccc2)NS3(=O)=O)CC1`, -2%.
Take `O=C(OCC(=O)N1CCN(c2ccccc2)CC1)c1ccc([N+](=O)[O-])s1`: the activation was 8.9% (active).
With `Cc1ccc(S(=O)(=O)N(CC(=O)NN=C2CCN(C)CC2)c2ccc(F)cc2)cc1` the figure was -2.23%; with `CCCCCCNC(=O)CSc1nccn1Cc1ccccc1`, -3.24%; with `CCOc1ccc(C(C)=O)cc1COC(=O)CN1C(=O)NC2(CCCC2)C1=O`, -2.45%.
With `S=c1[nH]nc2c3c4c(sc3ncn12)CCCC4` the figure was 12.9% (active); with `CSC1=NCCN1C(=O)Cc1cccc2ccccc12`, -1.62%.
As for `CC1CCc2[nH]c3ccc(C(=O)N(C)CC(=O)Nc4cccc(F)c4)cc3c2C1` (centres undefined), the activation is -0.36%.
Turning to `COC(=O)C1CCN(C(=O)COC(=O)c2cc(S(=O)(=O)N3CCOCC3)ccc2C)CC1`, the activation was -0.23%.
With `NC(=O)NCCCC(=O)O` the figure was 5.76%; with `CC(C)CCNC(=O)C1CCC(CNc2c(N3CCC(C)CC3)c(=O)c2=O)CC1` (centres undefined), -7.85%; with `COc1ccc(Cl)cc1NS(=O)(=O)c1cccc(C(=O)NCC2CCCO2)c1` (centres undefined), 8.29% (active).
`COc1ccc(/C=C/C2=CC(C)(C)NC(=S)N2)c(OC)c1`: the activation is -3.37%.
With `Cn1c(CCCOc2ccc(Cl)cc2Cl)n[nH]c1=S` the figure was -3.29%.
With `CCOC(=O)[C@H]1Nc2ccc(Cl)cc2[C@@H]2[C@H]1C1CC(c3ccccc31)N2C(=O)OCc1ccccc1` (some centres undefined) the figure was -4.81%.
With `Cc1ccc(NC(=O)C2CC2c2ccccc2)cc1` (centres undefined) the figure was 1.6%.
Regarding `Cc1ccc(S(=O)(=O)n2nc(OC(=O)C(C)(C)C)cc2N)cc1`, the activation was 19.7% (active).
For the compound `COc1cc(C(=O)OCC(=O)NC23CC4CC(CC(C4)C2)C3)cc(OC)c1OC`, the activation is -1.08%.
`O=C(O)Cc1ccc(NC(=O)C2CCCCC2C(=O)O)cc1` (centres undefined): the activation is 8.45% (active).
With `O=C(NC1CCN(C(=S)Nc2ccc(Cl)cc2)CC1)C1CCCCC1` the figure was -9.13%.
With `Cc1ccc2c(CC(=O)NCc3cccs3)coc2c1` the figure was -2.6%.
With `CC1CCC2CCCCC2N1C(=O)c1cc([N+](=O)[O-])cc([N+](=O)[O-])c1` (centres undefined) the figure was -1.47%; with `Cc1nccn1CCCNC(=O)CC1C(=O)NCCN1Cc1ccc(Cl)c(F)c1` (centres undefined), -5.91%.
As for `COc1ccccc1NC(=O)C1CCCN1S(=O)(=O)c1ccc(Cl)cc1` (centres undefined), the activation is -9.31%.
With `COC(=O)c1ccc(NC(=O)CSc2nnc(Cc3cccn3C)n2-c2ccc(F)cc2)cc1` the figure was -0.87%.
With `COc1ccc2nc(N3CCCC(O)C3)c(C#N)cc2c1` (centres undefined) the figure was 19.6% (active).
For the compound `CCN(/N=C/c1ccc(N(C)C)cc1)c1nc2ccccc2[nH]1`, the activation was -3.63%.
With `O=C(NCCCN1CCOCC1)c1cnn2c(-c3ccccc3)cc(-c3ccccc3)nc12` the figure was 0.61%; with `COc1ccc(C(=O)NCC2CCCO2)cc1S(=O)(=O)NCc1ccc(Cl)cc1` (centres undefined), -6%.
With `CSC1=NC2(C)CCCCC2C12C=CC(=O)C=C2` (centres undefined) the figure was -3.42%; with `S=c1[nH]nc(NCCc2ccccc2)s1`, 10.4% (active); with `N=c1c2c3c(sc2ncn1CCCN1CCOCC1)CCCCC3`, -6.06%.
For the compound `CCc1cc2c(=O)n(-c3ccccc3)c(SCC(=O)O)nc2s1`, the activation was -3.91%.
With `C=C(C)C(=O)O[C@H]1C/C(C)=C\C(=O)/C=C(\C)[C@H](O)[C@@H]2OC(=O)C(=C)[C@@H]21` the figure was -5.09%; with `COC(=O)c1c(C)cc(O)c(C)c1O`, 3.54%; with `Cc1ccc(C(=O)COC(=O)CCN2C(=O)C3C4CC(C(Br)C4Br)C3C2=O)cc1` (centres undefined), -3.01%.
Consider `O=C(O)C1OC(C(=O)O)C2C1C(F)(F)C2(F)F` (centres undefined), for which the activation is 0.7%.
With `O=C(O)C1CCCCC1C(=O)Nc1ccc(Cl)cc1` (centres undefined) the figure was 9.28% (active); with `COc1ccccc1C(=O)Nc1ccc(OCC(=O)N2CCCCC2)cc1`, -2.88%.
